Assay outcomes from PubChem BioAssay.
aSyn 5UTR act = Activators via SNCA 5'UTR binding, MLPCN; alpha-synuclein 5'UTR reporter, activators screen; activity score, % (tested at 7.5 µM), hits read low; 300,000 tested, 7.1% active; AID 1814; in the data active means activity score below about -60%
* hit, by the source's call. A selection follows.

SMILES	aSyn 5UTR act
C=CCSc1nncn1/N=C/c1ccc(OC)cc1	-99*
Cc1ccc2c(COC(=O)c3ccc(NC(=O)CC#N)cc3)cc(=O)oc2c1C	-69*
CC(C)(C)NC(=O)CCCSc1nc2ccccc2s1	-133*
Cc1ccccc1C(=O)Nn1cnc2ccccc2c1=O	-79*
c1ccc(-c2csc(N3CCN(c4ccccn4)CC3)n2)cc1	-77*
Cc1ccc2nc(-c3ccncc3)[nH]c2c1	-120*
O=c1c(Br)c(NCc2ccccc2)cnn1-c1ccc(F)cc1	-68*
CC(C)N1CCc2c(sc(NC(=O)c3ccc([N+](=O)[O-])o3)c2C(N)=O)C1	104
CSc1nc2ccc(NC(=O)c3ccc(F)c(F)c3)cc2s1	-143*
CC(C)=C1C2C=CC1C(C(=O)Nc1cccc(C)c1)C2C(=O)O (stereo not given)	-62*
Cc1ccc(NC(=O)CSc2nnc(-c3ccccc3C)o2)cc1C	-89*
COc1ccccc1-c1cc(C(=O)Nc2ccccc2SC)no1	-96*
CN(C)/C=C(\C#N)C(=O)N/N=C/c1ccc(Cl)cc1	-66*
COc1ccc(-n2nc3cc(C)c(N)c(Br)c3n2)cc1	-89*
N/C(=N\OC(=O)c1cccs1)c1cccc([N+](=O)[O-])c1	-130*
COc1ccc(NC(=O)Cc2ccccc2)cc1	-101*
COc1cc(SC)ccc1C(=O)OCC(=O)N1CCCC1	-74*
CCSc1ncnc2c1sc1nc3c(cc12)COC(C)(C)C3	-123*
NNC(=O)c1oc2nc(-c3ccco3)cc(-c3ccco3)c2c1N	-62*
O=C(Nc1ccc(N2CCCCC2)cc1)c1ccc(F)cc1	-80*
Clc1ccc(OCCn2cnc3ccccc32)c(Cl)c1	-126*
CC(C)Oc1ccccc1C1CC(=O)Nc2cc3c(cc21)OCO3 (stereo not given)	91
c1cncc(Nc2nc(-c3cccs3)cs2)c1	-218*
Cc1cccc(NC(=O)CSc2nnc(-c3ccccc3C)o2)c1	-94*
O=C(COc1ccccc1O)Nc1ccccc1Cl	-99*
SMILES	aSyn 5UTR act
O=Cc1cc2cc3c(cc2nc1Cl)OCCO3	-62*
C/C(=N\NC(=O)CSc1nc(C)[nH]c1[N+](=O)[O-])c1ccc(F)cc1	-109*
COc1ccc(C(=S)Nc2ccc(N(C)C)cc2)cc1	-99*
CC(=O)/C=C(\C)Nc1c(C)n(C)n(-c2ccccc2)c1=O	-82*
CC(=O)C(C)Oc1ccc2c3c(c(=O)oc2c1)CCCC3 (stereo not given)	-79*
Cc1nnc(SCC(=O)Nc2nc(-c3ccccc3)cs2)n1N	-81*
Cc1c(/C=C/C(=O)c2ccccc2)cnn1C	-123*
O=C(CC(Nc1ccccc1)c1ccc(F)cc1)c1ccccc1 (stereo not given)	-75*
Cc1ccc(NC(=O)c2noc3c2CCCCC3)cc1	-117*
Cc1nc2c(-c3ccc(Cl)cc3)cnn2c2c1CCC2	-123*
O=S(=O)(c1ccc(Nc2ccc(-c3ccc4c(c3)OCCO4)nn2)cc1)N1CCCC1	-121*
COc1ccc(Nc2nccc3c2ncn3C)cc1	21
Cn1cc(CCNCc2cn[nH]c2-c2ccc(-c3ccccc3)cc2)cn1	-98*
CC#CC(=O)N1CCC(CCc2ccccc2)(C(=O)OCC)CC1	47
COc1ccc(NC(=O)CCC(=O)Nc2ccc3nc(N4CCOCC4)cc(C)c3c2)c(OC)c1	-94*
Oc1cccc(/C=N/c2c(-c3ccco3)nc3ccccn23)c1	-72*
c1ccc(-c2ccc3ccccc3n2)cc1	-191*
CCOC(=O)c1ccc(N/C=C/C(=O)C(C)(C)C)cc1	-137*
Cc1ccc(OCc2cc(C(=O)NC(C)Cc3cccnc3)no2)cc1C (stereo not given)	-82*
Cc1nnc(SCc2ccc(F)cc2)s1	-69*
Cc1csc2ncc(C(=O)Nc3ccccc3Cl)c(=O)n12	-204*
CCOC(=O)c1ccc(NC(=O)C2CC3CCC2C3)cc1 (stereo not given)	-128*
Cc1ccc(C(=O)C(C)OC(=O)c2ccccc2[N+](=O)[O-])cc1 (stereo not given)	-158*
COc1ccc(C(=O)/C=C/c2ccccc2C(F)(F)F)cc1	-68*
ClCc1csc(N/N=C/c2cccs2)n1	-72*
SMILES	aSyn 5UTR act
O=C1C(C=NCCCN2CCCC2=O)=C(O)c2ccccc21	-113*
COC(=O)c1c(-c2ccccc2)csc1NC(=O)c1c(-c2ccccc2)noc1C	65
COc1ccc2oc(C(=O)NCCC(C)C)c(C)c2c1	-143*
O=C(Nc1ncc(Cc2ccccc2)s1)C1COc2ccccc2O1 (stereo not given)	-190*
C=CCNC(=S)N/N=C/c1ccc(-c2ccc(OC)cc2)o1	-62*
CCC(=O)N1N=C(c2ccc(NS(C)(=O)=O)cc2)CC1c1ccc(N(C)C)cc1 (stereo not given)	-102*
N/C(=N\OC(=O)c1cccc(Cl)c1)c1cccnc1	-114*
Clc1ccc(CSc2ncccn2)cc1	-80*
COCCN(Cc1ccccc1)C(=S)Nc1ccc(Cl)cc1	59
Cc1ccsc1/C=C1\CCC(C2CCCC2)C1=O (stereo not given)	-163*
Cc1ccc(C(=O)NCCCc2ccccc2)c(C)c1	-129*
O=C(Nc1ccc(NC(=O)c2ccc([N+](=O)[O-])o2)cc1Cl)c1ccco1	-173*
CCOC(=O)c1ccc(-c2ccc(/C=N/NC(=O)CN(c3ccccc3Cl)S(C)(=O)=O)o2)cc1	-153*
C=CCn1c(=S)[nH]c2cc(-c3ccccc3)sc2c1=O	-77*
O=C(CSc1ccc(-c2ccco2)nn1)c1ccccc1	-88*
CCC1(COC(=O)Nc2cccc(Cl)c2)COC1	-93*
Nc1c(C(=O)Nc2ccccc2F)sc2nc(-c3cccnc3)ccc12	-88*
Cc1ccc(NC(=O)Nc2ccon2)cc1	-102*
CC(C)CC(=O)Nc1ccc2nn(-c3ccccc3)nc2c1	-178*
O=C(Nc1ncc([N+](=O)[O-])s1)c1ccccc1Br	-126*
COc1ccc(OCCN2C(=O)c3cccc(N)c3C2=O)cc1	-98*
COc1cc2c(cc1NC(=O)COC(=O)C(CCSC)NC(=O)c1ccccc1Cl)oc1ccccc12 (stereo not given)	-136*
O=C(Nc1cccc(-c2nc3ccccc3s2)c1)c1cc(-n2cnnc2)ccc1Cl	-85*
CN(C)c1ccc(NC(=O)c2ccc(COc3cccc(Cl)c3)o2)cc1	-112*
CCN(CC)C(=O)c1sc2nc(-c3ccc(OC)cc3)cn2c1C	-150*
SMILES	aSyn 5UTR act
Cc1ccc(NNC(=S)Nc2ccc(C(C)C)cc2)c(C)c1	-145*
COc1ccc(-c2nc(-c3ccc(Br)o3)no2)cc1OC	-211*
COc1ccc(-c2c/c(=N\c3nc(-c4ccccc4)c(C)s3)c3ccccc3o2)cc1O	75
O=C(NC(=S)Nc1ccc(O)cc1)c1cncc(Br)c1	-71*
CCc1ccc(OCc2cnc(Cl)s2)cc1	-78*
CC1CC(C)CN(S(=O)(=O)c2ccc(C(=O)NCCCn3ccnc3)cc2)C1 (stereo not given)	98
COc1ccc(C(=O)Nc2nccs2)cc1	-120*
Cc1cc(C)c2oc(-c3cccc(N)c3)nc2c1	-132*
COc1ccc(C(=O)N=C2CCC(C#N)=C3c4cc(OC)c(OC)cc4CCN23)cc1	55
